Test results taken from the supplement of paper PMC3334620.
In all, about 33,000 sequences were measured (“E-score (-0.5 to 0.5)”: median about -0.032, highest 2% from about 0.36 on). Shown is part of a subset that was picked to be rich in the highest values.

Each sequence was assayed against T1, Sko1 (UniProt Q02100) (assay: PBM E-score (8-mer binding enrichment) (E-score (-0.5 to 0.5)); higher = stronger / more preferred TF binding). Conditions: protein concentration: 200 nM; construct: GST-full length.
T1 sequence: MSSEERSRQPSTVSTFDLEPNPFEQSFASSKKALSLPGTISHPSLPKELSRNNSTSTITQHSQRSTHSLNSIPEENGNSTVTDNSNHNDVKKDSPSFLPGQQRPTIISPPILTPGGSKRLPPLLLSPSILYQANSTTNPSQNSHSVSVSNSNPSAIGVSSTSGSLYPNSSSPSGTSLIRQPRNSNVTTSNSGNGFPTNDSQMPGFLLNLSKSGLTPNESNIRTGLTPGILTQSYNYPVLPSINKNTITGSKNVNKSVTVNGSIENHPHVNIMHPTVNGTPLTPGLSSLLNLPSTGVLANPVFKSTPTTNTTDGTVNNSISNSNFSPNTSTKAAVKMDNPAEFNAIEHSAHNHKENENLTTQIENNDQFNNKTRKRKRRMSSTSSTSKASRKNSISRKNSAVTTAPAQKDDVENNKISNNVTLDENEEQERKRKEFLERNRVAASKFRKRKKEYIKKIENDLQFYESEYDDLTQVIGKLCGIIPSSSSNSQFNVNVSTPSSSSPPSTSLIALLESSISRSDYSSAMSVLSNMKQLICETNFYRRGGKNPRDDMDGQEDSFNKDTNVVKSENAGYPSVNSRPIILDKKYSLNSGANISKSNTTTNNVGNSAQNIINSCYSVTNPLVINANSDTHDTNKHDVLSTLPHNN
Method: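 Universal 'all 10-mer' protein binding microarrays (Agilent AMADID 015681) probed with GST-tagged S. cerevisiae TFs (full-length or DBD) made by in vitro transcription/translation (PURExpress), about 100-200 nM. Bound TF was detected with fluorescent anti-GST. Each ungapped 8-mer (which stands for itself and its reverse complement) is scored by the PBM enrichment score (E-score), a modified Wilcoxon-Mann-Whitney statistic from -0.5 to +0.5, computed with the Universal PBM Analysis Suite. Scale: above 0.35 generally sequence-specific binding.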

Sequence | PBM E-score
AAGACGAC | 0.0714
AAGGCACG | 0.132
AACGTAAT | 0.48
ATAATGAC | 0.378
CGTTATGA | 0.267
ACATATGT | 0.29
GGCTTGTA | -0.158
CTGGTGGA | -0.185
AAGTACCG | -0.032
GGTAATAC | 0.178
GCAGCGGC | -0.178
ACGCGGAA | 0.0704
GCACCTGC | -0.202
GTGGTTAA | 0.205
AAGTACGC | 0.193
AGAAGCTG | -0.0693
ATACCTGC | -0.102
GCGCCCGC | -0.165
CGACGTCA | 0.486
CGCGTCAC | 0.41
ATAATACC | 0.138
GGACCCTA | -0.273
ATGTACGG | -0.046
AACACAAA | 0.0722
CACGAATA | 0.265

Sequence | PBM E-score
AACCACGT | 0.371
AGAGTAGC | -0.00834
CAATTACG | 0.455
CTGCTACA | -0.0447
ACTCGTCT | -0.0567
ATGCAAAA | 0.116
GTCGTAGA | 0.166
CTACGAAA | 0.214
ACAATACT | 0.151
CCCGCAAA | -0.0244
CGACCTTC | -0.189
GATGACTA | 0.0669
AGTCCGTA | -0.218
ACGCCACA | 0.234
ATGGTTGA | -0.0732
CTGCCATA | -0.0751
GAAGGAAC | -0.138
AGCGTACA | 0.0563
CCAAGTGC | -0.285
CCGTGTTC | -0.0799
CGTACGCA | 0.332
CATTTGTC | 0.0524
GCGTTATA | 0.194
ATCACGTA | 0.465
TACGGCTA | -0.0295

Sequence | PBM E-score
AGGTGTTG | 0.0206
CCGACGAA | 0.144
GCCTTCCA | -0.222
AATATGAC | 0.367
CTTGAAAG | -0.0877
CGACGTTA | 0.337
CCCGATAC | -0.0866
CAGTTCAG | -0.112
GGTCATGA | 0.111
CACGTGCA | 0.329
AATACGGG | -0.111
GTTCGCGA | 0.133
AATGACCA | 0.0136
TTACATAA | 0.407
CCTCTGCA | -0.229
TAGGGGGA | -0.251
AATGACCG | 0.0453
CGTCAACG | 0.389
ACGTTTAT | 0.388
ACGTTTTG | 0.393
GCGTACGA | 0.238
CTCGTAAG | 0.243
CCCTAAAG | -0.213
AAGAGCAT | 0.0596
CCTGTTCA | -0.203

Sequence | PBM E-score
ATGTAATA | 0.376
AATTTCAC | -0.0415
GCGTCACC | 0.341
TAGCGTCA | 0.398
TATGACCA | 0.178
AGTCACCC | -0.145
CCCGTCAG | -0.214
AGTGACGC | 0.416
CATCTCGC | -0.129
GTCATGAC | 0.392
AGGACGTA | 0.374
CGTCGTAG | 0.0813
AAAAATCC | -0.162
ATGACGGA | 0.419
AAGACCCC | -0.274
GATGACCC | -0.0957
ACAATACG | 0.386
ATGATGTG | 0.379
ACCGTTCC | -0.0907
CGCTCTTA | 0.112
ATTATGTC | 0.336
CCTGTTCG | -0.0292
AGGTTGCA | 0.0863
CTGATGTC | 0.173
CCACTCGC | -0.25

Sequence | PBM E-score
GACGTTAA | 0.368
AACGCAAC | 0.289
AAGTCACG | 0.126
CATTTTCC | 0.122
GAAGCTTC | -0.375
GAGCAGGA | -0.112
GCACGTGA | 0.387
GAAATGGC | 0.00268
CTCGTCAC | 0.38
CACTACCA | -0.029
ACTACGTG | 0.415
ACGCACGT | 0.403
CATACGGA | -0.00572
AGATGACC | -0.0804
AGATTTCG | 0.114
AAAGTAAA | 0.0553
ACGTTACG | 0.428
GGGTTGTA | -0.19
ATAGCCTA | -0.0632
GAGCAGAC | -0.0861
CCGTACCC | -0.335
AAATGGTG | 0.0316
TCCGTCGA | -0.0164
CCGTGTGC | -0.179
GTTACATA | 0.251

Sequence | PBM E-score
AGAATGAC | 0.377
AGGTAAGG | -0.0698
AAGACGGC | -0.219
AGAACGTC | 0.314
CCCGTAGG | -0.194
ATCACATA | 0.3
CGTATACG | 0.393
CGAAGGGC | -0.104
ACGTAGCT | 0.444
AGGAGTGA | 0.0137
ATTCACTG | 0.0188
ATAAGACG | 0.115
GGGCCAGA | -0.278
GAACGTTA | 0.18
AGCGGTTG | -0.0753
TATGACAA | 0.21
ACTACGAG | 0.162
CATTGACA | -0.0852
GCGTTGGA | -0.00317
CCTCATTC | -0.0556
ATAATAGG | 0.114
AGGAACAT | 0.176
TTTGCAAA | 0.0584
ACGGTTTG | -0.104
GCCATCCC | -0.319

Sequence | PBM E-score
AAACGTCC | 0.13
GGCCCAAC | -0.146
TCCGTCAA | 0.0302
AAGATATT | 0.0367
GACGTCCA | 0.331
CGTATATA | 0.418
GTACGCAA | 0.399
AAGGTATT | 0.131
CTTCGTCA | 0.412
GGAACGTA | 0.289
CAACGCAG | -0.0699
CCACATCA | 0.175
GTCGTCAC | 0.41
CCGCAACG | 0.0186
AGACTCAT | 0.183
CAGCTCAG | -0.0505
CACGTCCC | 0.00358
CCGCGTCG | -0.127
ATGAAGGA | 0.0878
AAACGTTT | 0.275
AATATGAG | 0.146
AAGTAAGC | 0.0436
